Results with a measured potency or affinity are listed apart.

The subject of one assay is Staphylococcus aureus. Conditions: Concentration 32 ug.mL-1;; ASSAY_TEST Inhibition of Bacterial Growth; detection method Absorption (OD600); MEDIA CAMHB; plate type 384well; NBS; CORNING #3640; time 18 hr.
Another assay deals with Escherichia coli. Conditions: Concentration 32 ug.mL-1;; ASSAY_TEST Inhibition of Bacterial Growth; detection method Absorption (OD600); MEDIA CAMHB; plate type 384well; NBS; CORNING #3640; time 18 hr.

Broadly, the Inhibition is the change of the read-out against control, counted positive when it falls. Turning to `Cc1ccc(NC(=O)Cn2nc3cc(C)nc(Nc4ccc(F)cc4)n3c2=O)cc1`, the Inhibition in the assay on Staphylococcus aureus is given as 6.17%; in the assay on Escherichia coli, -2.28%.
For `Cc1ccc(-c2ccc3nn(Cc4ccc(N5CCCC5=O)cc4)c(=O)n3n2)cc1`, in that order: 5.05% and -5.45%.
In the case of `O=c1n(Cc2ccccc2F)nc2ccc(S(=O)(=O)N3CCCCCC3)cn12`, the Inhibition with Staphylococcus aureus is on record as 2.98%; in the assay on Escherichia coli, -8.1%.
For `CCc1nnc2c(S(=O)(=O)N(Cc3cccc(Cl)c3)c3ccccc3)cccn12`, in that order: 4.22% and -6.56%.
For `COc1cccc(NC(=O)Cn2nc3c4cc(-c5ccc(Cl)cc5)nn4ccn3c2=O)c1`, the values for the Inhibition in the assay with Staphylococcus aureus and in the assay with Escherichia coli were 4.83% and 3.44%, respectively.
For `CCOC(=O)c1ccc(NC(=O)Cn2nc3c(Oc4ccccc4)nccn3c2=O)cc1`, in that order: -0.24% and -4.26%.
For `COc1ccc(N(Cc2ccc(OC)c(F)c2)S(=O)(=O)c2ccc3nncn3c2)cc1`, the values for the Inhibition in the assay on Staphylococcus aureus and with Escherichia coli were 2.98% and -0.06%, respectively.
As to `Cc1ccc(-c2ccc3nn(Cc4nc(-c5ccc(OC(F)(F)F)cc5)no4)c(=O)n3n2)cc1`, the figures for the Inhibition in the assay on Staphylococcus aureus and in the assay on Escherichia coli were 8.38% and -3.94%, respectively.
As for `COc1ccc(NC(=O)Cn2nc3ccc(-c4ccccc4)nn3c2=O)cc1Cl`, the Inhibition in the assay with Staphylococcus aureus is on record as -3.72%; in the assay on Escherichia coli, -7.68%.
For `COc1ccc(N2CCN(C(=O)Cn3nc4ccc(-c5ccc(Cl)cc5)nn4c3=O)CC2)cc1`, in that order: 9.33% and -1.38%.
Take `Cc1ccc(NC(=O)Cn2nc3c(SCc4ccc(Cl)cc4)nccn3c2=O)c(C)c1`: the Inhibition in the assay with Staphylococcus aureus is 10.91%; in the assay with Escherichia coli it was -3.69%.
For `CCOc1ccc(-n2ccn3c(SC(CC)C(=O)Nc4ccc(C(C)C)cc4)nnc3c2=O)cc1` (centres undefined), in that order: 5.33% and -6.24%.
With `Cc1cccc(-c2nc(CSc3nc4ccccc4n4c(C(C)C)nnc34)c(C)o2)c1`, the values for the Inhibition with Staphylococcus aureus and in the assay on Escherichia coli were 9.08% and 2.13%, respectively.
For `O=C(CSc1nnc2c(=O)n(-c3ccccc3)ccn12)c1c[nH]c2ccccc12`, in that order: 16.15% and -0.51%.
Regarding `COc1ccccc1N1CCN(C(=O)Cn2nc3c(Oc4ccc(C)cc4)nccn3c2=O)CC1`, the Inhibition in the assay on Staphylococcus aureus was found to be 6.41%; with Escherichia coli, 0.36%.
Regarding `CCc1nnc2c(=O)n(CC(=O)Nc3ccc(NC(C)=O)cc3)c3ccccc3n12`, the values for the Inhibition with Staphylococcus aureus and with Escherichia coli were 1.89% and -3.04%, respectively.
For `COc1ccc(NC(=O)C(C)Sc2nnc3c(=O)n(-c4ccccc4)ccn23)cc1` (centres undefined), in that order: 4.59% and 4.26%.
`Cc1ccc(C(=O)CSc2nnc3c(=O)n(-c4ccc(F)cc4)ccn23)c(C)c1`: the Inhibition in the assay on Staphylococcus aureus is reported as 7.85%; in the assay on Escherichia coli, -6%.
For `O=C(CSc1nnc2ccc(C(=O)NCc3ccccc3)cn12)Nc1ccccc1Br`, in that order: 7.29% and -1.34%.
In the case of `O=c1c2nnc(SCc3ccccc3F)n2ccn1-c1ccc(Br)cc1`, the Inhibition is 14.85% with Staphylococcus aureus and -2.34% with Escherichia coli.
As to `CCOc1ccc(-n2ccn3c(SCC(=O)Nc4cccc(Cl)c4)nnc3c2=O)cc1`, the Inhibition in the assay on Staphylococcus aureus is reported as -0.75%; in the assay on Escherichia coli, 2.43%.
For `COc1cccc(Sc2nc3ccccc3n3c(=O)n(CC(=O)Nc4ccc(Cl)cc4)nc23)c1`, in that order: 1.75% and -3.52%.
Take `COc1ccc(-c2cc3c4nn(CC(=O)Nc5ccc6c(c5)OCO6)c(=O)n4ccn3n2)cc1`: the Inhibition is listed as 8.96% in the assay with Staphylococcus aureus and 6.89% in the assay with Escherichia coli.
As for `Cc1nnc2c(=O)n(CC(=O)NC3CCCC3)c3ccccc3n12`, the Inhibition in the assay with Staphylococcus aureus is on record as 4.23%; in the assay with Escherichia coli, -6.29%.
For the molecule `O=C(CSc1nc2ccccc2n2cnnc12)Nc1ccc2c(c1)OCCO2`, the values for the Inhibition in the assay with Staphylococcus aureus and with Escherichia coli were 6.86% and 5.63%, respectively.
On to `CC(C)Sc1ccc2nn(CC(=O)Nc3ccc(Br)cc3F)c(=O)n2n1`, for which the Inhibition in the assay with Staphylococcus aureus is -2.61%; with Escherichia coli, 3.45%.
On to `Cc1ccc(Oc2nccn3c(=O)n(CC(=O)Nc4ccc(F)cc4F)nc23)cc1`, for which the Inhibition in the assay with Staphylococcus aureus is recorded as 19.59%; with Escherichia coli, -0.38%.
For `COc1ccc(NC(=O)Cn2nc3c(Oc4ccccc4)nccn3c2=O)cc1OC`, in that order: 1.69% and -7.24%.
Consider `COc1ccc(-c2cc3c4nnc(SCC(=O)NCc5ccccc5Cl)n4ccn3n2)cc1`, for which the Inhibition was -4.22% in the assay on Staphylococcus aureus and -7.58% with Escherichia coli.
On to `O=c1n(Cc2cccc(C(F)(F)F)c2)nc2c(S(=O)(=O)N3CCCCC3)cccn12`, for which the Inhibition in the assay with Staphylococcus aureus is listed as 4.93%; in the assay on Escherichia coli it was -3.78%.
Take `COc1ccc(NC(=O)Cn2nc3ccc(SCc4ccc(Cl)cc4)nn3c2=O)cc1OC`: the Inhibition was 0.34% with Staphylococcus aureus and -7.61% in the assay with Escherichia coli.
For `O=c1c2sccc2n2c(=O)n(Cc3cccc(Cl)c3)nc2n1Cc1cccs1`, in that order: 18.24% and -5.83%.
For `COc1ccc(-n2ccn3c(-c4ccc([N+](=O)[O-])cc4)nnc3c2=O)cc1`, in that order: 12.69% and -0.05%.
For `Cc1nnc2c(=O)n(CC(=O)Nc3cccc(Br)c3)c3ccccc3n12`, in that order: 15.88% and -0.63%.
`CCCCn1c(=O)c2sccc2n2c(=O)n(CC(=O)NC(C)C)nc12`: the values for the Inhibition with Staphylococcus aureus and in the assay on Escherichia coli were 6.34% and -3.44%, respectively.
On to `CC(C)c1ccc(NC(=O)CSc2nc3ccccc3n3cnnc23)cc1`, for which the Inhibition is recorded as 8.55% with Staphylococcus aureus and -4.05% with Escherichia coli.
For `COc1cc(NC(=O)Cn2nc3ccc(-c4ccc(Cl)cc4)nn3c2=O)cc(OC)c1`, in that order: -2.47% and -10.38%.
For `Cc1ccc(NC(=O)Cn2c(=O)c3nnc(C)n3c3ccccc32)cc1F`, in that order: 11.98% and -4.13%.
For `Cc1ccc(NC(=O)Cn2c(=O)c3nnc(C(C)C)n3c3ccccc32)c(C)c1`, in that order: 15.48% and 8.06%.
As to `COc1ccccc1NC(=O)Cn1nc2c3c4c(sc3ncn2c1=O)CCCC4`, the Inhibition is given as 0.74% with Staphylococcus aureus and -4.22% in the assay with Escherichia coli.
Take `CCN(C(=O)Cn1nc2cc(C)nc(Nc3ccc(C)c(F)c3)n2c1=O)c1ccccc1`: the values for the Inhibition in the assay with Staphylococcus aureus and in the assay on Escherichia coli were 15.67% and -1.02%, respectively.
For `CCc1ccc(N(Cc2ccccc2F)S(=O)(=O)c2cccn3c(C)nnc23)cc1`, in that order: 15.67% and -1.05%.
For `CC(=O)c1ccc(NC(=O)Cn2nc3c(SC4CCCCC4)nccn3c2=O)cc1`, in that order: 3.51% and -2.6%.
On to `CC(C)(C)S(=O)(=O)c1ccc2nn(CC(=O)Nc3ccc4c(c3)OCO4)c(=O)n2n1`, for which the Inhibition in the assay with Staphylococcus aureus was 14.6%; in the assay with Escherichia coli, 0.97%.
For `O=C(Cn1nc2c3sccc3ncn2c1=O)Nc1ccc2c(c1)OCO2`, in that order: -1.71% and -14.29%.
For `O=c1n(Cc2ccc3c(c2)OCO3)nc2c(S(=O)(=O)N3CCCCC3)cccn12`, in that order: 10.75% and 1.46%.
For `O=c1c2nnc(SCc3ccccc3)n2ccn1-c1ccc(Br)cc1`, in that order: 12.69% and -3.8%.
For `COc1ccccc1-n1ccn2c(SCC(=O)Nc3ccc(C)cc3C)nnc2c1=O`, the Inhibition in the assay with Staphylococcus aureus is listed as 14.03%; in the assay on Escherichia coli it was -4.75%.
For `CC(=O)c1ccc(NC(=O)Cn2nc3ccc(-c4ccc(C)cc4)nn3c2=O)cc1`, in that order: 10.69% and -3.43%.
Turning to `Cc1nnc2c(SCC(=O)Nc3ccc(C#N)cc3)nc3ccccc3n12`, the Inhibition in the assay on Staphylococcus aureus is on record as -1.63%; with Escherichia coli, -2.61%.
Regarding `COc1ccc(CNC(=O)Cn2nc3c(SCc4ccc(Cl)cc4)nccn3c2=O)cc1`, the Inhibition in the assay with Staphylococcus aureus is -6.61%; in the assay with Escherichia coli, -12.31%.
For `CC(C)CCn1c(=O)c2sccc2n2c(=O)n(CC(=O)NC(C)C)nc12`, in that order: -2.24% and -10.46%.
For `CN(C)C(=O)CSc1nnc2c(=O)n(-c3ccc(F)cc3)ccn12`, in that order: 8.32% and 0.14%.
Take `C=Cc1ccc(CSc2nnc3c(=O)n(-c4cccc(OC)c4)ccn23)cc1`: the Inhibition is 15.25% in the assay with Staphylococcus aureus and -3.1% in the assay on Escherichia coli.
For `CCCCc1ccc(NC(=O)Cn2nc3c(N4CC(C)CC(C)C4)nccn3c2=O)cc1` (centres undefined), in that order: -4.53% and -8.88%.
Take `COc1ccc(NC(=O)Cn2nc3c(N4CCCC(C)C4)nccn3c2=O)cc1OC` (centres undefined): the Inhibition is on record as -18.12% with Staphylococcus aureus and -13.91% in the assay with Escherichia coli.
For `Cc1ccc(Oc2nccn3c(=O)n(CC(=O)Nc4ccccc4Br)nc23)cc1`, in that order: 10.09% and -0.96%.
As to `CCCn1c(=O)c2sccc2n2c(=O)n(CC(=O)c3ccccc3)nc12`, the Inhibition in the assay on Staphylococcus aureus turned out to be 3.8%; with Escherichia coli, 2.71%.
In the case of `Cc1ccc(NC(=O)Cn2nc3ccc(SCc4ccc(Cl)cc4)nn3c2=O)c(C)c1`, the figures for the Inhibition with Staphylococcus aureus and with Escherichia coli were -11.8% and -8.79%, respectively.
For `O=C(Cn1nc2ccc(-c3ccccc3)nn2c1=O)Nc1ccc(Cl)c(C(F)(F)F)c1`, in that order: 6.21% and -6.69%.
On to `Cc1cc(C)c(NC(=O)Cn2nc3ccc(SC(C)(C)C)nn3c2=O)c(C)c1`, for which the Inhibition is on record as 11.62% with Staphylococcus aureus and -0.74% in the assay with Escherichia coli.
For `COc1cc(NC(=O)Cn2nc3ccc(C(=O)NCc4ccccc4)cn3c2=O)cc(OC)c1OC`, in that order: -6.97% and -8.69%.
For `CCCCn1c(=O)c2sccc2n2c(=O)n(CC(=O)c3ccc(OC)cc3)nc12`, in that order: 3.9% and 0.74%.
For `COc1ccccc1Cn1c(=O)c2sccc2n2c(=O)n(Cc3c(F)cccc3Cl)nc12`, in that order: 3.95% and 0.18%.
Take `O=C(Cn1nc2ccc(Sc3cccc(F)c3)nn2c1=O)Nc1cccc(C(F)(F)F)c1`: the Inhibition is listed as 5.63% with Staphylococcus aureus and -8.75% in the assay on Escherichia coli.
With `CCCCN(C)C(=O)CSc1nnc2c(=O)n(Cc3ccc(F)cc3)ccn12`, the Inhibition in the assay with Staphylococcus aureus is listed as 7.74%; in the assay with Escherichia coli, -2.27%.
Take `Cc1cc(C)c(NC(=O)Cn2nc3c4c5c(sc4ncn3c2=O)CCCC5)c(C)c1`: the Inhibition is reported as 8.81% with Staphylococcus aureus and -5.83% in the assay on Escherichia coli.
For `COC(=O)c1ccccc1NC(=O)Cn1nc2c3sc(N4CCCC4)nc3ncn2c1=O`, in that order: 6.17% and -6.93%.
For `O=C(Cn1nc2c3cc(-c4ccc(F)cc4)nn3ccn2c1=O)Nc1ccc2c(c1)OCCO2`, the values for the Inhibition in the assay with Staphylococcus aureus and with Escherichia coli were 10.64% and 1.96%, respectively.
As for `Cc1ccc(C)c(C(=O)CSc2nnc3c(=O)n(-c4ccc(F)c(F)c4)ccn23)c1`, the Inhibition was 18.46% in the assay on Staphylococcus aureus and 1.4% in the assay on Escherichia coli.
Turning to `COc1ccc(C(=O)CSc2nnc3c(=O)n(-c4ccc(F)c(F)c4)ccn23)cc1`, the values for the Inhibition in the assay on Staphylococcus aureus and with Escherichia coli were 14.04% and -0.82%, respectively.
On to `CCOc1ccc(-n2ccn3c(SCC(=O)NCc4ccc(Cl)cc4)nnc3c2=O)cc1`, for which the values for the Inhibition in the assay with Staphylococcus aureus and in the assay with Escherichia coli were 4.19% and 3.75%, respectively.
